Test [1] in a line: NCI Yeast Anticancer Drug Screen. Data for the rad50 strain (AID 155).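 Further: 0% = growth of vehicle-only cultures of the same strain.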 The note with it: S. cerevisiae rad50 strain growth inhibition; at 50.0 µM; hits give high values. The method, boiled down: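 Compounds were tested on a yeast strain with an engineered DNA damage repair alteration; the reported value is growth inhibition normalised to vehicle treatment.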
Test [2] is described as follows: NCI Yeast Anticancer Drug Screen. Data for the mec2-1 strain (AID 157). The note with it: S. cerevisiae mec2-1 strain, at 50.0 µM, hits give high values. The method, boiled down:
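Test agents were screened against the mec2-1 yeast strain, with defined DNA repair or cell cycle alteration. Growth was scored as inhibition against vehicle-only controls.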

A short description of test [3]: NCI Yeast Anticancer Drug Screen. Data for the sgs1 mgt1 strain (AID 161).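 Further: 0% = growth of cultures given vehicle only.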 The following applies: S. cerevisiae sgs1 mgt1 strain, at 50.0 µM, hits give high values. The method, boiled down: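 Genetically altered yeast, compound exposure, growth inhibition relative to vehicle.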
Test [4] in a line: NCI Yeast Anticancer Drug Screen. Data for the cln2 rad14 strain (AID 165).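 Further: 0% = growth equal to vehicle treated cultures.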 The following applies: S. cerevisiae cln2 rad14 strain, at 50.0 µM, hits give high values. The method, boiled down: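 Growth of compound-exposed yeast (cln2 rad14 genotype) measured and expressed as inhibition relative to vehicle.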
Test [5] is described as follows: NCI Yeast Anticancer Drug Screen. Data for the bub3 strain (AID 167). The following applies: S. cerevisiae bub3 mutant strain, at 50.0 µM, hits give high values. The method in brief:
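Growth of a checkpoint-deficient yeast mutant is measured after compound exposure. Values represent inhibition relative to vehicle.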

The nature of test [6]: NCI Yeast Anticancer Drug Screen. Data for the mlh1 rad18 strain (AID 175). The following applies: S. cerevisiae mlh1 rad18 strain growth inhibition; at 50.0 µM; hits give high values. The method, boiled down:
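In this whole-cell yeast screen, a strain with altered DNA damage repair is challenged with compound, and its growth is measured against matched vehicle-treated controls.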

This is part of a sample that, as a whole, favours compounds with a hit. Of some 79,000 tested, about 15% had one in any assay. Values without a mark were called inactive. The source made the active and inactive calls. No stated cut-off is given here; in the data, active means growth inhibition above about 70%; inactive means the rest.

For `On1c(-c2ccccc2)c(-c2c(-c3ccccc3)n(O)c3ccccc23)c2ccccc21`, the growth inhibition in test [1] was 0%; in test [2], 6.45%; in test [3] it was -4.9%; in test [4], -24.2%; in test [5] it was -7.6%; in test [6] it was 15.8%.

In the case of `c1ccc2c(c1)C(=NOc1nc3ccccc3c3ccccc13)c1ccccc1-2`, the growth inhibition in test [1] was -4.85%; in test [2], 10.6%; in test [3] it was 8.75%; in test [4], 3.65%; in test [5], 7.95%; in test [6] it was 12%.

Consider `CC(Cl)(CO)CCl` (stereo not given), for which the growth inhibition in test [1] was 5.45%; in test [2], 9.5%; in test [3], -2.65%; in test [4], 4.05%; in test [5], -6.4%; in test [6] it was 2.05%.

As for `CCCCC(=O)N[C@H]1C[C@H]2CC[C@@]1(C)C2(C)C`, the growth inhibition was -23.2% in test [1]; 7.5% in test [2]; -16.6% in test [3]; -4.05% in test [4]; 10.9% in test [5]; -11.8% in test [6].

As to `Cc1ccc(S(=O)(=O)c2ccc(O)c(C)c2)c(O)c1` (tested in a mixture with another compound), the growth inhibition in test [1] was 36.6%; in test [2], 22.9%; in test [3], 35.3%; in test [4], 45.6%; in test [5], 33.4%; in test [6], 50.2%.

As to `c1ccc(-c2nc(-c3ccccn3)cc3ccccc23)cc1`, the growth inhibition was -2.05% in test [1]; -17.6% in test [2]; 10% in test [3]; 2.8% in test [4]; 5.4% in test [5]; 18.8% in test [6].

For `CC(C)N(C(=O)/C=C/C(=O)N(C(C)C)C(C)C)C(C)C`, the growth inhibition was 3.7% in test [1]; 27.1% in test [2]; -1.7% in test [3]; -2.05% in test [4]; 18.8% in test [5]; -9.6% in test [6].

`O=[N+]([O-])c1cccc(N=C(c2ccccc2)N(O)c2ccccc2)c1`: the growth inhibition in test [1] is 1.8%; in test [2] it was -19.2%; in test [3] it was 0.85%; in test [4], 31.9%; in test [5], 10.9%; in test [6], 15.8%.

Turning to `O=C(NN=C1CCCCC1)c1ccccc1`, the growth inhibition in test [1] was -6%; in test [2] it was -10.1%; in test [3], -9.9%; in test [4], -25.8%; in test [5], -17.4%; in test [6] it was 0.2%.

Turning to `O=C1C2C(C(=O)N1c1cccc3ccccc13)C1(Cl)C(Cl)=C(Cl)C2(Cl)C1(Cl)Cl` (stereo not given), the growth inhibition in test [1] is 91% (active); in test [2], 93.7% (active); in test [3], 94.6% (active); in test [4], 91.5% (active); in test [5], 89.3% (active); in test [6] it was 94.5% (active).

With `[O-]c1c[n+](-c2ccc3c(c2)OCO3)no1`, the growth inhibition is 3.2% in test [1]; -3.25% in test [2]; -0.25% in test [3]; -16.4% in test [4]; 7.3% in test [5]; 13.7% in test [6].

In the case of `O=C1OC(c2ccccc2)=N/C1=C\c1ccc(F)cc1`, the growth inhibition was -10.4% in test [1]; -17.5% in test [2]; -1.75% in test [3]; -10.2% in test [4]; -19.3% in test [5]; -3.75% in test [6].

Take `CC1(C)OC(=O)ON(Cc2ccccc2)C1=O`: the growth inhibition in test [1] was -4.45%; in test [2], -2.85%; in test [3] it was 2.2%; in test [4], 2.35%; in test [5], 3.3%; in test [6], -13.4%.

On to `COC(=O)N1c2ccccc2N(C(=O)OC)c2c1oc1ccccc1c2=O`, for which the growth inhibition in test [1] was 38.2%; in test [2] it was 12.6%; in test [3] it was 33.6%; in test [4], 7.3%; in test [5], 26.5%; in test [6], 31.9%.

On to `COc1c(O)c2ccccc2c2cc(O)ccc12`, for which the growth inhibition was 6.8% in test [1]; 25.1% in test [2]; 23.6% in test [3]; -14.2% in test [4]; 56.4% in test [5]; 10.2% in test [6].

For the compound `O=C1C(n2ccc(=O)[nH]c2=O)CCN1CCCl` (stereo not given), the growth inhibition is 0.2% in test [1]; 1.35% in test [2]; 2.65% in test [3]; -23.5% in test [4]; 14.1% in test [5]; 12.5% in test [6].

Take `CC(C)CCOc1ccc(CCO)cc1`: the growth inhibition in test [1] was 0.45%; in test [2] it was -8.9%; in test [3], -4.5%; in test [4] it was -7.75%; in test [5] it was -36.4%; in test [6], -24.8%.

As for `CCOC(=O)C(=O)Nc1ccccc1`, the growth inhibition in test [1] was 43.8%; in test [2], -1.4%; in test [3], 21%; in test [4], -21.1%; in test [5], -4.15%; in test [6], 18.8%.

For the compound `Nc1nc(=O)n(CCCOc2cccc(Cl)c2)cc1-c1ccc(Cl)c(Cl)c1`, the growth inhibition in test [1] is 52.6%; in test [2], 49.4%; in test [3], 52.2%; in test [4] it was 68.8%; in test [5], 87% (active); in test [6], 51.5%.

Regarding `CCCCCCCCCCCCC(N)C(=O)O` (stereo not given), the growth inhibition in test [1] is 3.55%; in test [2] it was -9.15%; in test [3], 28%; in test [4] it was -15.8%; in test [5] it was 6.7%; in test [6], -1.3%.

Values taken from PubChem BioAssay (NCI).
